According to PubChem BioAssay AID1117361 (Southern Research Institute, 2015):
About 900 (25%) of roughly 3,600 compounds were called active. The rule behind the calls is not given here. These entries were drawn from the full list. Entries that show only a call come without a potency. Potency and affinity values are given separately.

target: Protein Tat (Human immunodeficiency virus type 1 group M subtype B (isolate HXB2)) (UniProt P04608); assay: HIV-1 Tat–TAR interaction blockers – biochemical, fluorescence polarization, FAM-labeled TAR RNA, counter-screen for Vif-APOBEC3G degradation inhibitor project, dose response (AID 1117361); conditions: Tat-TAR RNA binding; series mostly up to 100 µM

| Compound | outcome |
| --- | --- |
| CCOc1ccc(-c2nc(CN3CCCCC3CCn3cccn3)c(C)o2)cc1 (stereo unspecified) | inactive |
| N#CCSc1nc2sc3c(c2c(=O)n1C1CCCCC1)CCCC3 | inactive |
| CN(C)[C@H]1N(C(=O)c2ccc(Br)cc2)N=C2c3ccccc3S(=O)(=O)N21 | inactive |
| COc1cc(C2NC(=O)NC(C)=C2C(=O)OCC2CCCO2)ccc1O (stereo unspecified) | inactive |
| COc1ccc(NC(=S)N(CCCN2CCCC2)Cc2ccco2)cc1 | inactive |
| CCCCCC(=O)N1C[C@@H](n2cc(C3CC3)nn2)[C@H](O)C[C@@H]1c1ccc(C)cc1 | inactive |
| O=C(O)CCN1CCOCC1 | inactive |
| COc1cccc(OC)c1C(=O)NC(C)C12CC3CC(CC(C3)C1)C2 (stereo unspecified) | inactive |
| Brc1ccc(-c2nnc(-c3cccc(Br)c3)o2)cc1 | inactive |
| O=C1OC(c2ccc(Br)cc2)=N/C1=C\N1CCCCC1 | inactive |
| CCn1c(SC(C)C)nnc1-c1cc(-c2ccccc2)sc1N | inactive |
| COCCNC(=O)Cn1ncc2ccsc2c1=O | inactive |
| Cc1ccc(OCCC(=O)OCC(=O)c2ccc3c(c2)NC(=O)CO3)cc1 | inactive |
| CCC(C)[C@@H](C(=O)Nc1ccc2c(c1)OCO2)N1Cc2ccccc2C1=O (stereo partly specified) | inactive |
| Cc1ccc(S(=O)(=O)CCC(=O)Nc2ccc3c(c2)OCO3)cc1 | inactive |
| CCc1ccc(NC(=O)COC(=O)CCc2nc3cc(S(=O)(=O)N(CC)CC)ccc3n2C)cc1 | inactive |
| Cc1ccc(S(=O)(=O)NCCC(=O)N2CCN(C/C=C/c3ccccc3)CC2)cc1 | inactive |
| O=C(CSc1nc2ccccc2c(=O)n1NC(=O)c1ccccc1)c1ccccc1 | inactive |
| CCCc1cc(=O)[nH]c(SCC(=O)c2c(C)[nH]c3ccccc23)n1 | inactive |
| COc1ccc(CC(NC(C)=O)C(=O)NC2CCN(S(=O)(=O)c3cccc4ccccc34)CC2)cc1OC (stereo unspecified) | inactive |
| COc1c(F)c(F)c(C(=O)Nc2ccc3oc(-c4ccncc4)nc3c2)c(F)c1F | inactive |
| CCN(CC)c1ccc(C2NC(=O)NC(C)=C2C(=O)Nc2ccccc2)cc1 (stereo unspecified) | inactive |
| CCOC(=O)C1=C(C)NC2=C(C(=O)CC(C)(C)C2)C1c1ccsc1 (stereo unspecified) | inactive |
| CCOC(=O)c1c(O)c2ccccc2n(-c2ccccc2)c1=O | inactive |

| Compound | outcome |
| --- | --- |
| CCn1c(=O)c(C(=O)NCc2ccccn2)c(O)c2ccccc21 | inactive |
| O=C(CSc1nccn1Cc1ccccc1)Nc1nccs1 | inactive |
| CC(C)(C)OC(=O)NC(CCNC=C1C(=O)OC(C)(C)OC1=O)C(=O)O (stereo unspecified) | inactive |
| O=C(Cc1ccc2c(c1)OCCO2)N1CCN(S(=O)(=O)c2cccs2)CC1 | inactive |
| CC(=O)Nc1nnc(C)s1 | inactive |
| COc1ccc(-c2nnc(-c3ccc(N)cc3)o2)cc1 | inactive |
| COc1ccc(CNc2nc3ccccc3n2C)c(O)c1 | inactive |
| O=C(NCCc1ccncc1)Nc1ccccc1Cl | inactive |
| O=C(CCCNS(=O)(=O)c1cccc2nsnc12)NCc1ccccc1 | inactive |
| Cc1onc(-c2ccccc2)c1C(=O)NCc1cccs1 | inactive |
| O=C(NCc1ccco1)c1cc(-c2cccc(Cl)c2)on1 | inactive |
| Cc1cc2oc(=O)cc(C)c2c(=O)o1 | inactive |
| CS(=O)(=O)N1CCc2cc(C(=O)OCC(=O)c3ccccc3)ccc21 | inactive |
| CCOC(=O)c1c(NC(=O)Cn2cc([N+](=O)[O-])cn2)sc2c1CCC2 | inactive |
| CCOC(=O)c1c(NC(C)=O)sc2c1CCCNC2=O | inactive |
| COc1ccc(C)cc1NC(=O)C1CC(=O)OC12CCCCC2 (stereo unspecified) | inactive |
| Nc1c(S(=O)(=O)c2ccccc2)c2nc3ccccc3nc2n1/N=C/c1ccco1 | inactive |
| Cc1cccc(S(=O)(=O)c2c(N)n(/N=C/c3ccco3)c3nc4ccccc4nc23)c1 | inactive |
| CC(=O)N1c2c(cc(Br)cc2S(=O)(=O)N2CCOCC2)CC1C (stereo unspecified) | inactive |
| CCC(C)(C)n1nnnc1C(c1cc2cc(C)ccc2[nH]c1=O)N1CCCc2ccccc21 (stereo unspecified) | inactive |
| COc1ccc2cc(C(c3nnnn3C3CCCC3)N3CCc4ccccc4C3)c(=O)[nH]c2c1 (stereo unspecified) | inactive |
| COC(=O)c1ccc(S(=O)(=O)N2CCN(CCO)CC2)n1C | inactive |
| O=C1c2c(O)ccc(O)c2C(=O)c2c(NCCNCCO)ccc(NCCNCCO)c21 | inactive |
| O=C(O)COc1ccc(NC(=O)c2ccco2)cc1 | inactive |

| Compound | outcome |
| --- | --- |
| COC(=O)COc1ccc2c(c1C)O/C(=C\c1ccco1)C2=O | inactive |
| COc1ccc(NC(=O)c2ccc(-n3cccn3)nc2)cc1 | inactive |
| COc1ccccc1C1CC(=O)Nc2c1c(=O)n(C)c(=O)n2C (stereo unspecified) | inactive |
| O=C(Nc1nnc(C2CC2)s1)c1ccc(S(=O)(=O)c2ccccc2)cc1 | inactive |
| CC(=O)Nc1nnc(-c2c(-c3c(Cl)cccc3Cl)noc2C)o1 | inactive |
| CC12CCC(C(=O)NCCN3CCCCC3)(CC1=O)C2(C)C (stereo unspecified) | inactive |
| CC(C)C(C)NC(=O)COc1ccc(S(=O)(=O)N2CCOCC2)cc1Cl (stereo unspecified) | inactive |
| Clc1cccc(Cl)c1Cn1nnc(-c2cccs2)n1 | inactive |
| COc1ccc(N(C(=O)COc2ccccc2OC)S(=O)(=O)c2ccc(C)cc2)cc1 | inactive |
| NC(=O)c1ccc(-n2nnnc2SCC(=O)Nc2ccccc2-c2ccccc2)cc1 | inactive |
| O=C(CSc1nnnn1-c1ccccc1)Nc1nsc(-c2ccccc2)n1 | inactive |
| Cc1cc2cc(C=O)c(Cl)nc2cc1C | inactive |
| CCOc1cccc(SCc2noc(C(=O)NCC3CCCO3)c2C(=O)O)c1 (stereo unspecified) | inactive |
| Cc1ccccc1OCC(=O)NCC1CCCO1 (stereo unspecified) | inactive |
| Cc1cc2ncn(C(=O)N3CCOCC3)c2cc1C | inactive |
| O=C(CN1C(=O)NC2(CCCC2)C1=O)Nc1nc(-c2ccc(F)cc2)cs1 | inactive |
| COc1ccc(CN2C(=O)c3ccccc3C2C(=O)NCc2cccnc2)c(OC)c1 (stereo unspecified) | inactive |
| CCOc1ccc(N2C(=O)c3ccccc3C2O)cc1 (stereo unspecified) | inactive |
| C/C(=N\NC(=O)c1ccc(NS(=O)(=O)c2cccs2)cc1)c1ccccc1 | inactive |
| Cc1ccc(CN2C(=O)CCC2C(=O)N2CCN(c3ccc(F)cc3)CC2)cc1 (stereo unspecified) | inactive |
| CC(=O)n1c(Cl)c(NC(=O)CCl)c2ccccc21 | inactive |
| CC(NC(=O)C(NS(=O)(=O)c1cccs1)C(C)C)c1ccc(S(N)(=O)=O)cc1 (stereo unspecified) | inactive |
| Cc1cc(C)cc(NCCC#N)c1 | inactive |
